From PubChem
In the library only some 4.8% were active in any assay of this set; here they are far more common.
ssDAF-12 act – activates DAF-12 receptor from parasite S. stercoralis; HEK293 ssDAF-12/GRIP1 lit1-tk-luc reporter, luminescence; % of 3 µM dafachronic acid response; activation, % at 6.8 µM; hit rate 1% among 370,000; AID 652126;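 active = activation above the mean over all tested compounds plus 3 SD, cut at about 0.9% in these data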;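 note: 0% = DMSO-only wells and 100% = 3 µM delta7-dafachronic acid wells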
SMARCA2 act – SMARCA2 function activation, primary screen; MG213 cells, MMTV-luciferase reporter, dexamethasone, overnight; activation, % at 9.1 µM; AID 652017; hit rate 1% among 370,000; in the data active = activation above about 7.8%;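 note: 0% = vehicle wells and 100% = reference activator wells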
hcDAF12 agonist – activates DAF-12 receptor from parasite H. contortus; HEK293 hcDAF-12 lit1-tk-luc reporter, luminescence; 0% DMSO, 100% Δ7-dafachronic acid; activation, % at 6.8 µM; hit rate 1.4% among 370,000; AID 652067;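 active = activation above the mean of all tested compounds plus 3 SD, cut at about 5.5% in these data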;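 note: 100% = response to 3 µM Δ7-dafachronic acid high control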
hgDAF12 agonist – agonists of H. glycines DAF-12 nuclear receptor; HEK293 GAL4-hgDAF12 UAS-luciferase reporter, agonist luminescence; normalized to butyrate control; activation, % at 6.8 µM; hit rate 1.8% among 370,000; AID 687014;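 active = activation above a cutoff set at the mean of all screened compounds plus 3 SD, cut at about 10% in these data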;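 note: 0% = DMSO wells and 100% = sodium butyrate wells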
DAX1 inh-1 – blocks DAX1 repression of SF-1 activated StAR promoter. inhibition, % at 6.8 µM. AID 652010. hit rate 1.1% among 370,000. HEK293T StAR-luciferase reporter, SF-1/DAX-1 repression relief;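 active = inhibition above the mean over all tested compounds plus 3 SD, cut at about 3.6% in these data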;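 note: 0% = DAX-1 cells with DMSO and 100% = cells lacking DAX-1 with DMSO; higher inhibition means more luminescence from relief of DAX-1 repression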
DAX1 inh-2 – NR0B1 (DAX1) inhibition; P51843; HEK293 Gal4-DAX1 luciferase reporter, luminescence; inhibition, % at 6.75 µM; hit rate 0.99% among 340,000; AID 504766;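 active = inhibition above the mean over all tested compounds plus 3 SD, cut at about 4.2% in these data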;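 note: 0% = DAX1-transfected cells with DMSO and 100% = empty-vector control cells with DMSO; inhibition shows as a rise in luminescence from relieved DAX1 repression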
Target sequence (P51843 207-470 limits assumed): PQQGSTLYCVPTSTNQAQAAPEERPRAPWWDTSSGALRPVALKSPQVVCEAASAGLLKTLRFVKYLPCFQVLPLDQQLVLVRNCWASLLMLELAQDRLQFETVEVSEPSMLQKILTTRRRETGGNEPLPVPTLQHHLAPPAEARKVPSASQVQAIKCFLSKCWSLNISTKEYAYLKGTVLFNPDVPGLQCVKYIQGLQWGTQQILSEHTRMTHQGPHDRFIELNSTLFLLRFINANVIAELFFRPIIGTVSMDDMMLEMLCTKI
* marks the source's active call; other numbers are inactive results; . = not tested or not shown.

SMILES	ssDAF-12 act	SMARCA2 act	hcDAF12 agonist	hgDAF12 agonist	DAX1 inh-1	DAX1 inh-2
COC(=O)c1ccc2c(c1)C(NC(C)=O)CCc1cc(OC)c(OC)c(OC)c1-2 (stereo unspecified)	0	-2	-1	-4	4.3*	1
Cc1cccc2nc(CSc3nnnn3-c3ccccc3)cn12	-1	-1	-2	1	0	-1
COC(=O)[C@]12C[C@H](CC(=O)N3CCCC3)C(=O)N(Cc3ccco3)C1=C[C@H](COCc1ccccc1)O[C@@H]2C	-1	-3	0	1	-1	.
c1ccc2c(c1)Nc1cc3ccccc3cc1O2	0.9*	0	4	5	0	1
COc1ccc2nc(NC(=O)c3cccc(N4C(=O)CCC4=O)c3)sc2c1	-1	0	2	0	0	-1
COc1ccc(N2CCN(C(=O)c3cc4c(-c5ccc(Cl)cc5)nn(C)c4s3)CC2)cc1	0	-1	6.0*	-3	0	2
Nn1c(SCC(=O)NC2CCCC2)nnc1C(F)(F)F	0	0	-1	-1	-1	5.3*
COc1ccccc1NCC(=O)N/N=C/C=C/c1ccccc1	-1	-1	1	2	0	1
O=S(=O)(c1ccc(Cl)nc1)N1CCN(Cc2ccc3c(c2)OCO3)CC1	-1	0	-2	11*	0	2
O=C(Nc1ccccc1C(=O)NC(Cc1c[nH]c2ccccc12)C(=O)O)c1ccco1 (stereo unspecified)	1.4*	-1	2	4	0	1
Cc1ccc(NC(=O)c2c(O)c3ccccc3n(C)c2=O)nc1	0	-5	6.0*	5	0	1
O=C(CSc1nc2ccccc2nc1N1CCOCC1)NCc1ccc(Cl)cc1Cl	-2	-4	1	2	-1	.
CC(=O)c1c(C)nc(-c2ccccc2)nc1N	-1	0	1	8	0	1
Cc1c(C)c2ccc(OCC(=O)N[C@@H](Cc3c[nH]c4ccccc34)C(=O)O)cc2oc1=O	1	0	2	0	1	6.6*
COc1cccc(/C=C2/Sc3ccc(C(=O)NCCCN4CCCC4)cc3NC2=O)c1	-1	2	-2	0	3.7*	1
COc1cc2c(c(OC)c1OC)-c1ccc(SC)c(=O)cc1C(NC(=O)c1ccccc1)CC2 (stereo unspecified)	0	2	-2	-1	3.7*	-1
C=C(C)Cn1c(SCC(=O)NN=Cc2c(O)ccc3ccccc23)nnc1-c1ccc(Br)cc1	-2	-6	-4	1	-5	.
COc1cc(-c2cc3nc(NCc4cccs4)ccn3n2)cc(OC)c1OC	-2	-1	-3	-3	-1	.
O=CNC(n1cnc2c(N3CCOCC3)ncnc21)C(Cl)(Cl)Cl (stereo unspecified)	0	-1	-1	-2	0	10.0*
N#Cc1c2c(c(Nc3ccc(F)cc3)n3c1nc1ccccc13)CCCC2	-1	4	-2	11*	-1	0
COC(=O)C[C@@H]1CC[C@@H]2[C@@H](COc3ccc(NC(=O)Nc4ccc(F)cc4)cc3C(=O)N2C)O1	0	-3	1	1	-1	.
FC(F)Oc1ccc(NC(=S)N2CCc3ccccc32)cc1	1.4*	6	4	6	0	0
Cc1nnc(SCC(=O)N(C)c2ccccc2)n1-n1cccc1	.	.	.	.	.	4.7*
Nc1[nH]c(C(=O)c2ccc(Br)cc2)c(-c2ccncc2)c1C(=O)NCCc1c[nH]c2ccccc12	0	-2	-1	5	0	.
C=CCn1c(=O)c(C(=O)Nc2ccccc2O)c(O)c2ccccc21	1.0*	0	3	1	0	1
SMILES	ssDAF-12 act	SMARCA2 act	hcDAF12 agonist	hgDAF12 agonist	DAX1 inh-1	DAX1 inh-2
COCCNC(=O)CN(C(=O)Cn1nnc2ccccc21)c1ccc(C)cc1	0	-3	1	-3	1	4.5*
CC(=O)N1CCN(c2ccc(N3CCN(Cc4ccccc4)[C@H](C)C3)c(C)c2)[C@H](C)C1	-1	-4	-2	3	-1	.
COc1ccc(Cl)cc1N1C(=O)C2CCCN2C1c1ccc(F)cc1 (stereo unspecified)	-1	2	1	4	0	4.5*
c1ccc(C2=NC(c3ccccc3)CC2)cc1 (stereo unspecified)	0	0	0	5	0	1
Cc1ccc(C(=O)NC(Cc2c[nH]c3ccccc23)C(=O)O)o1 (stereo unspecified)	0	0	6.1*	0	1	1
CC(C)c1cc(C(C)C)c(S(=O)(=O)N2CCC(C(=O)NCC3COCCO3)CC2)c(C(C)C)c1 (stereo unspecified)	-1	-4	-4	-1	0	.
COc1ccc(/C=C2/C(=O)N(c3ccccc3)N=C2C)cc1Br	0	3	6.4*	5	0	0
Cc1ccc(NC(=O)c2ccc(C(=O)c3ccccc3)cc2)nc1	-1	-1	-1	5	3.9*	1
CCn1c(=O)c(C(=O)Nc2ccccc2C)c(O)c2ccccc21	1.4*	-2	4	3	0	1
Cc1ccc(-c2nn[nH]n2)cc1	1.1*	-2	4	1	0	-1
Cc1ccc(N(CC(=O)NCCc2ccccc2)C(=O)CCC(=O)Nc2cc(C)ccn2)cc1	-1	0	1	0	0	5.4*
CCOCc1c(C(=O)N2CCN(CC(=O)Nc3ccc(F)cc3)CC2)oc2ccccc12	1.2*	2	4	1	0	-1
CN1CCN(CCCNC(=O)c2cc3c(-c4ccc(Cl)cc4)nn(C)c3s2)CC1	0	0	5.6*	0	2	3
O=C1C2CCCN2C(c2ccc(F)cc2)N1c1cccc(Cl)c1 (stereo unspecified)	-1	1	6.4*	3	1	3
COCCNC(=O)CN(C(=O)CCC(=O)Nc1ccccn1)c1ccc(OC)cc1	-1	-2	-2	3	0	5.0*
Cc1nc(-c2ccc3c(c2)OCO3)cs1	0	0	5	3	0	0
COC(=O)[C@@]12CCCCC=C1N(CCc1ccc(Cl)cc1)C(=O)[C@H]2CC(=O)NCCc1ccccc1OC	-1	-3	-2	-3	-1	.
CCCCOc1ccc2c(c1)C(=O)c1cc(O)ccc1-2	-1	5	1	11*	2	1
Cc1ccc(NC(=O)Cc2nnc(SCC(=O)NC3CCCC3)n2C)cc1	-1	1	6.3*	-1	0	0
CCOC(=O)[C@]12CCCC3=C1N(CCC3)C(=O)[C@@H](CC(=O)N1CCC(c3ccccc3)CC1)C2	-1	-2	-4	0	-2	.
